Test results taken from the supplement of paper PMC10849652.
The full data set covers some 7,900 targets. This sample favours those with a hit. About 0.6% of all pairs of compound and target were hits. Unmarked numbers belong to inactive results.

Columns and labels:
Experiment in all cases: log2 fold change, soluble protein after heating vs DMSO (PISA); higher = thermal stabilisation; K562 cells, 10 uM, 30 min; active = over 0.2 and 3.5 SD of the protein, either way, in both replicates (recomputed)
erlotinib = compound: C#Cc1cccc(Nc2ncnc3cc(OCCOC)c(OCCOC)cc23)c1 [erlotinib]
How it was run: (§1)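 K562 cells at 2×10^6 cells/mL were treated with 10 μM compound for 30 min. Aliquots were heated for 3 min across 48°C-58°C, pooled, and extracted in PBS with 0.5% NP-40 at 4°C; soluble protein was the supernatant after 21,000xg for 90 min. Soluble protein was quantified by TMTpro 16plex LC-MS/MS with channel sums equalised, and reported as log2 fold change in thermal stability against DMSO controls, with values from duplicates.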

[1] = compound: C/C(=N\NC(=O)C1=CC(=CC=C1)S(=O)(=O)N2CCOCC2)/C3=C(C=CC(=C3)Cl)O
How it was run: as §1

[2] = compound: C1=CC(=C(C=C1Cl)C2=NC3=NC=CN=C3C(=N2)NC4=CC=NC=C4)F
How it was run: as §1

[3] = compound: C1=CC(=CC=C1C2=NC3=C(N2)C=C(C=C3)C(=O)N)OC4=CC=C(C=C4)Cl
How it was run: as §1

[4] = compound: C1=CC2=C(C=CC(=C2)/C=C\3/C(=O)NC(=NCC4=CC=CS4)S3)N=C1
How it was run: as §1

[5] = compound: C1=CC2=NC=CN=C2C=C1/C=C/3\C(=O)NC(=O)S3
How it was run: as §1

[6] = compound: C1=CC=C(C=C1)C2=NC(=C(N2)C3=CC=NC=C3)C4=CC(=C(C=C4)Cl)O
How it was run: as §1

[7] = compound: C1=CC=C2C(=C1)C3=NNC4=CC=CC(=C43)C2=O
How it was run: as §1

[8] = compound: C1CCN(C1)C(=O)NC2=CC=CC(=C2)NC3=NC=C(C(=N3)NCCC4=CN=CN4)Br
How it was run: as §1

[9] = compound: C1CN(CCC1(CC2=CC=C(C=C2)Cl)N)C3=NC=NC4=C3C=CN4
How it was run: as §1

IRAK-1-4 Inhibitor I = compound: C1COCCN1CCN2C3=CC=CC=C3N=C2NC(=O)C4=CC(=CC=C4)[N+](=O)[O-] [IRAK-1-4 Inhibitor I]
How it was run: as §1

ibrutinib = compound: C=CC(=O)N1CCC[C@@H](n2nc(-c3ccc(Oc4ccccc4)cc3)c3c(N)ncnc32)C1 [ibrutinib]
How it was run: as §1

[10] = compound: CC(=O)c1cnc2ccc(-c3cc(Cl)c(O)c(Cl)c3)nc2c1N[C@H]1CC[C@H](CN(C)C)CC1
How it was run: as §1

ralimetinib = compound: CC(C)(C)Cn1c(N)nc2ccc(-c3[nH]c(C(C)(C)C)nc3-c3ccc(F)cc3)nc21 [ralimetinib]
How it was run: as §1

[11] = compound: CC(C)(O)CC(=O)NCCn1ccc2ncnc(Nc3ccc(Oc4cccc(C(F)(F)F)c4)c(Cl)c3)c21
How it was run: as §1

[12] = compound: CC(C)C1=C2N=C(C=C(N2N=C1)NCC3=CC=CC=C3)NCCCCCCN
How it was run: as §1

[13] = compound: CC(C)C[C@@H](C=O)NC(=O)[C@H](CC(C)C)NC(=O)[C@H](CC(C)C)NC(=O)OCc1ccccc1
How it was run: as §1

pinometostat = compound: CC(C)N(C[C@H]1O[C@@H](n2cnc3c(N)ncnc32)[C@H](O)[C@@H]1O)[C@H]1C[C@@H](CCc2nc3cc(C(C)(C)C)ccc3[nH]2)C1 [pinometostat]
How it was run: as §1

[14] = compound: CC1=C(C(CC(=O)N1)C2=CC=C(C=C2)C(F)(F)F)C(=O)NC3=C(C=C4C(=C3)C=NN4)F
How it was run: as §1

[15] = compound: CC1=C(C2=C(C=C1)C(=O)C3=CC=CC=C3N2CCCN)C
How it was run: as §1

Chain of UniProt Q9H082 (Q9H082 whole entry, looked up): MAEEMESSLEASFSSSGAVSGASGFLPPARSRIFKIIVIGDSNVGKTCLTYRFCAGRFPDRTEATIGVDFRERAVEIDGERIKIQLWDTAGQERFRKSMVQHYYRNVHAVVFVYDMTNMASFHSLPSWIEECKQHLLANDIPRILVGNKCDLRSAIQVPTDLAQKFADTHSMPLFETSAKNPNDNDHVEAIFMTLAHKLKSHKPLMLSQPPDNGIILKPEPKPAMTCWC
Chain of UniProt Q8IZE3 (Q8IZE3 whole entry, looked up): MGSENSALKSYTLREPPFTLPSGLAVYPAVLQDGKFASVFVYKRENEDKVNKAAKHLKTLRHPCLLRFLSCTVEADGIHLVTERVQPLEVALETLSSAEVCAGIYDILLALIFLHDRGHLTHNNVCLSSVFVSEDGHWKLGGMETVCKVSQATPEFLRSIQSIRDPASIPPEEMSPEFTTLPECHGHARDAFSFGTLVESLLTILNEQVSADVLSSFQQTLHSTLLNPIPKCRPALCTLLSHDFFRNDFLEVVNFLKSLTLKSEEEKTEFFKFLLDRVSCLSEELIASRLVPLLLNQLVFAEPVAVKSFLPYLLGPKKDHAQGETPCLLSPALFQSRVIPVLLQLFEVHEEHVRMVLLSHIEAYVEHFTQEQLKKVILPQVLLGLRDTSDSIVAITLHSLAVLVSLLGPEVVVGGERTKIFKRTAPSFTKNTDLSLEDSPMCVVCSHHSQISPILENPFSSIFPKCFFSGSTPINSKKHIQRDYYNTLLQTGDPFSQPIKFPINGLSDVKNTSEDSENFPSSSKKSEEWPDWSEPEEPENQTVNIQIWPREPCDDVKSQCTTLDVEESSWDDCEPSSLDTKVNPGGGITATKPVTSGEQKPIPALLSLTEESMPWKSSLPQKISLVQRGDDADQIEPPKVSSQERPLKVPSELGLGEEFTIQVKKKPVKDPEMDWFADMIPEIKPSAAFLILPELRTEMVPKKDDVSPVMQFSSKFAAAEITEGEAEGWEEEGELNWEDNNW
Chain of UniProt Q15050 (Q15050 whole entry, looked up): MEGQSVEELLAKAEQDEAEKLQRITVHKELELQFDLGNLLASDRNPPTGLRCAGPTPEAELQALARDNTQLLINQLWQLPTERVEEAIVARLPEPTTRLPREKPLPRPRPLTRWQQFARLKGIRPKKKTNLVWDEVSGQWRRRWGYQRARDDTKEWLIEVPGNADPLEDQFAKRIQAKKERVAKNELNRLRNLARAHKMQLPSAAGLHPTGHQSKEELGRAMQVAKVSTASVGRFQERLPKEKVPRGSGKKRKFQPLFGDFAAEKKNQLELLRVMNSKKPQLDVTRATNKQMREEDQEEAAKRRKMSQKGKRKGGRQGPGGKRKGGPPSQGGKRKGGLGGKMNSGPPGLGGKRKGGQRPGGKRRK
Chain of UniProt Q9H6H4 (Q9H6H4 whole entry, looked up): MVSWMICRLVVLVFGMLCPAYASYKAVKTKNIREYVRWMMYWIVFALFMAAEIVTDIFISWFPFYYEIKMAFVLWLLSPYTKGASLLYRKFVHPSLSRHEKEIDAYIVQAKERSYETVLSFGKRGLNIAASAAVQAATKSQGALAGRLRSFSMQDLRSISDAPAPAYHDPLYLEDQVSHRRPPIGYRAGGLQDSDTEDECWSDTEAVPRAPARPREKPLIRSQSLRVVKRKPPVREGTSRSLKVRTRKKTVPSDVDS
Chain of UniProt Q9NR46 (Q9NR46 whole entry, looked up): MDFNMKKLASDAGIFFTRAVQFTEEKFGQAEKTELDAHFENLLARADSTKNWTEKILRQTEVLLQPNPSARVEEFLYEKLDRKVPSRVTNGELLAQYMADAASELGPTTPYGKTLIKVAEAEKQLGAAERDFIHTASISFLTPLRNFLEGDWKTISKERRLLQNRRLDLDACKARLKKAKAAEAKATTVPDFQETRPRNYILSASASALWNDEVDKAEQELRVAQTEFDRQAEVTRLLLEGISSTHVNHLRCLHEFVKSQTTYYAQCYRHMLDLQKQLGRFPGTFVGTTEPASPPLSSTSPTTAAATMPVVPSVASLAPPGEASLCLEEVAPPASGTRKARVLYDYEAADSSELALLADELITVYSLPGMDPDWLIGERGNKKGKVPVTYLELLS
Chain of UniProt P41440 (P41440 whole entry, looked up): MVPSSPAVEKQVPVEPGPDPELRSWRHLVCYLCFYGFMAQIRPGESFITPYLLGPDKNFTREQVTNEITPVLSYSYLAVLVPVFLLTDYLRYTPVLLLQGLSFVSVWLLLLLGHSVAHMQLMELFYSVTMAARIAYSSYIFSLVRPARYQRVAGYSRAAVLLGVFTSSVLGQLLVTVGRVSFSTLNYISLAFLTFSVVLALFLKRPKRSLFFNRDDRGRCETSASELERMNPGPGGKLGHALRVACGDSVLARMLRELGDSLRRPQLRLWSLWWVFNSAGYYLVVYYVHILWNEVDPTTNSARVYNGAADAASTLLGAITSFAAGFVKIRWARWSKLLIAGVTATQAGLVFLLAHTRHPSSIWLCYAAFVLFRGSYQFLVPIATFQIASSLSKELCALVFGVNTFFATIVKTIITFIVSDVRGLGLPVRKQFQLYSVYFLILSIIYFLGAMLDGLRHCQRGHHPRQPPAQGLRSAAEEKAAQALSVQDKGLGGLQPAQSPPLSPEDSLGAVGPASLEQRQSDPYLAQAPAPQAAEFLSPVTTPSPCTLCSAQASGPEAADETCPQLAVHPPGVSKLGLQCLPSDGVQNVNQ
Chain of UniProt Q9H2M9 (Q9H2M9 whole entry, looked up): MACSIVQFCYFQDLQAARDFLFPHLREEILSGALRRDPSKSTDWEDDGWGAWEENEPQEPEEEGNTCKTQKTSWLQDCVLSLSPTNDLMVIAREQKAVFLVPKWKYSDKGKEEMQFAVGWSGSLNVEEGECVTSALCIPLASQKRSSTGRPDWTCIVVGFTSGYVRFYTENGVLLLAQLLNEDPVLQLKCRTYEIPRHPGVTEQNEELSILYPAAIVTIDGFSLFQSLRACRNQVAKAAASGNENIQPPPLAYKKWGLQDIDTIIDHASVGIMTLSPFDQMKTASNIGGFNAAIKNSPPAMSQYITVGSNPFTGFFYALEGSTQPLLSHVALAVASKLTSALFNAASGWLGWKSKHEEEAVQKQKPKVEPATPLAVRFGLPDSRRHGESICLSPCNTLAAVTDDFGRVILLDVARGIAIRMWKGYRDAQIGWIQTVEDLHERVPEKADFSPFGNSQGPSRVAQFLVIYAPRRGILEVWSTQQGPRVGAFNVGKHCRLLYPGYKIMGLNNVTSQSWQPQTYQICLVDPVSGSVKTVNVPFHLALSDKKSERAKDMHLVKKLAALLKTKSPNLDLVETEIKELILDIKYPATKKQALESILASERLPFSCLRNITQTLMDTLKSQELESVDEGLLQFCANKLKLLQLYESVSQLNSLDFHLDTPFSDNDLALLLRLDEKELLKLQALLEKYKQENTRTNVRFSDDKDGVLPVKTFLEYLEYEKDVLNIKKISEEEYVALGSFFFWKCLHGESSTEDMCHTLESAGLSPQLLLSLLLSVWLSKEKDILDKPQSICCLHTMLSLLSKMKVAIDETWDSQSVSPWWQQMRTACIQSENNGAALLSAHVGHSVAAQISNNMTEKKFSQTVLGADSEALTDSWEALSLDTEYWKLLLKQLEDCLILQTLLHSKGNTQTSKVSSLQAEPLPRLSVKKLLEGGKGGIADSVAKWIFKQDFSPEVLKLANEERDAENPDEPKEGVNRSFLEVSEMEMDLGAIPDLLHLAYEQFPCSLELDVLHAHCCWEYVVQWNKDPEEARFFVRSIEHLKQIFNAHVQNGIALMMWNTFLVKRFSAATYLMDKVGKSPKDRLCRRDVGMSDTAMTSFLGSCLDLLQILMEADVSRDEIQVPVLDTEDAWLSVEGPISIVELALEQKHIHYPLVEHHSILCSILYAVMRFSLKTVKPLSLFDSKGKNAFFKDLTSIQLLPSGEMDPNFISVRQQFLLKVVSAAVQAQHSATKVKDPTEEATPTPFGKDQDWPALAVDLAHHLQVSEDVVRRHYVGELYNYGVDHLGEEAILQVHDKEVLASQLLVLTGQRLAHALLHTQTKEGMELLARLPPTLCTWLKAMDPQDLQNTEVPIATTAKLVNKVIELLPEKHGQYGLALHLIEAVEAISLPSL
Chain of UniProt P35244 (P35244 whole entry, looked up): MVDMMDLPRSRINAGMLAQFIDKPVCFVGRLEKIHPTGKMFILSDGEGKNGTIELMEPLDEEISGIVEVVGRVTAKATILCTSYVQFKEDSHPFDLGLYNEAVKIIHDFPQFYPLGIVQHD
Chain of UniProt Q96DM3 (Q96DM3 whole entry, looked up): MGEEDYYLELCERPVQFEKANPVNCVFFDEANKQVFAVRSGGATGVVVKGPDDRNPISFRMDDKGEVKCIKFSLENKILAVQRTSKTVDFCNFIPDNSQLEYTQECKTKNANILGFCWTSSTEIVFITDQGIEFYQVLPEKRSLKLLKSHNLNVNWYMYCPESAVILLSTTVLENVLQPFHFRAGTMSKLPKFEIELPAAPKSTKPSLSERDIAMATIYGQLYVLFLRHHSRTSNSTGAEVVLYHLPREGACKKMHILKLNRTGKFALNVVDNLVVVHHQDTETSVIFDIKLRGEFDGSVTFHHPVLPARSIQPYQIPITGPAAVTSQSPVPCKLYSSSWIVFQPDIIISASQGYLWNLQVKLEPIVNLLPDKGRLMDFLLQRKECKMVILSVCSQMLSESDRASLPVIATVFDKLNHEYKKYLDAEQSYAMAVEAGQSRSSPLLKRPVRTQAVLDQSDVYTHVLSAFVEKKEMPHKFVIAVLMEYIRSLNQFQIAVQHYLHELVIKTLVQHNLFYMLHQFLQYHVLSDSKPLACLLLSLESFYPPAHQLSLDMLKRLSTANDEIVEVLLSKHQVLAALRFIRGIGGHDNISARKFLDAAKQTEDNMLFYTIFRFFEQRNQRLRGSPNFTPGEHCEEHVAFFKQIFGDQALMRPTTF

Target	log2 fold change (erlotinib)	log2 fold change [1]	log2 fold change [2]	log2 fold change [3]	log2 fold change [4]	log2 fold change [5]	log2 fold change [6]	log2 fold change [7]	log2 fold change [8]	log2 fold change [9]	log2 fold change (IRAK-1-4 Inhibitor I)	log2 fold change (ibrutinib)	log2 fold change [10]	log2 fold change (ralimetinib)	log2 fold change [11]	log2 fold change [12]	log2 fold change [13]	log2 fold change (pinometostat)	log2 fold change [14]	log2 fold change [15]
SH3GLB2 (UniProt Q9NR46)	0.048	0.081	-0.044	-0.021	0	0.01	-0.033	-0.021	-0.022	-0.013	0.028	0.004	-0.047	0.033	0.028	-0.27 (active)	0.066	-0.004	0.001	-0.021
RAB33B (UniProt Q9H082)	0.059	0.031	0.028	-0.029	-0.08	-0.012	-0.079	0.025	-0.016	0.118	0.072	0.016	-0.019	-0.092	0.027	0.113	0.112	-0.015	-0.011	-0.002
SCYL3 isoform 2 (UniProt Q8IZE3)	0.046	0.055	0.07	-0.05	0.068	-0.024	0.058	0.014	0.093	0.123	0.087	0.02	-0.002	-0.043	-0.063	-0.052	-0.002	0.054	0.013	-0.146
SAFB2 (UniProt Q14151)	0.015	-0.135	-0.294	0.071	-0.148	0.049	0.014	-0.015	-0.037	-0.041	-0.065	-0.012	0.026	0.037	0.165	0.042	0.049	0.05	0.018	-0.074
RPS18 (UniProt P62269)	-0.126	-0.088	-0.211	0.039	-0.037	-0.089	-0.024	0	0.097	-0.144	-0.099	0.053	0.052	0.055	0.06	-0.043	0.054	0.149	0.063	-0.531 (active)
REEP4 (UniProt Q9H6H4)	-0.024	0.027	-0.049	0.026	-0.018	0.005	0.063	-0.04	0.047	-0.081	0.005	-0.003	-0.198	0.164	-0.049	-0.157	0.041	0.13	0.04	0.036
RPS9 (UniProt P46781)	-0.099	-0.05	-0.384	0.024	-0.069	-0.011	0.047	0.002	0.102	-0.172	-0.1	-0.025	0.108	0.125	0.047	-0.025	0	0.206	0.005	-0.585 (active)
RRS1 (UniProt Q15050)	-0.099	-0.205	-0.536	-0.003	-0.095	0.004	-0.18	-0.018	0.162	-0.219	-0.084	0.04	0.217	0.118	0.229	0.312	0.067	0.297	-0.11	-1 (active)
RSF1 (UniProt Q96T23)	0.034	0.152	0.031	0.126	0.039	0.012	0.089	-0.057	0.01	0.006	-0.188	-0.054	0.043	0.019	-0.175	-0.114	-0.058	-0.123	0.028	-1.48 (active)
SLC19A1 (UniProt P41440)	-0.023	0.029	0.159	0.022	-0.006	0.103	0.118	-0.008	-0.009	0.08	0.017	-0.025	-0.034	0.005	-0.061	0.104	0.045	0.052	-0.045	0.073
RPS14 (UniProt P62263)	-0.166	-0.077	-0.124	0.027	-0.149	-0.04	0.039	0.045	0.031	-0.126	-0.178	0.03	0.079	0.135	-0.014	-0.016	0.003	-0.013	0.035	-0.586 (active)
RAB3GAP2 (UniProt Q9H2M9)	0.068	0.083	-0.043	-0.058	0.035	-0.011	-0.025	0.004	-0.068	-0.018	-0.079	-0.016	-0.031	0.03	0	-0.26 (active)	0.026	0.115	0.004	-0.016
RBM8A (UniProt Q9Y5S9)	-0.021	-0.014	0.012	-0.008	-0.076	0.024	-0.069	-0.035	0.025	0.003	-0.027	-0.017	0.127	-0.015	-0.002	0.128	0.024	-0.015	-0.029	0.027
RARS2 (UniProt Q5T160)	0.009	0.057	0.063	0.029	0.015	0.014	0.056	0	0.022	0.038	0.053	0.003	-0.012	-0.039	-0.081	-0.214	-0.061	-0.032	-0.011	-0.007
RMC1 (UniProt Q96DM3)	0.028	0.124	0.048	0.04	0.027	-0.038	0.011	-0.055	0.048	-0.038	0.038	0.03	-0.026	-0.025	-0.002	-0.209	0.011	-0.015	0.028	0.039
RPA3 (UniProt P35244)	-0.007	0.156	0.084	0.008	-0.058	-0.007	0.115	0.032	-0.128	-0.027	0.02	0.029	0.016	0.038	-0.097	-0.025	-0.137	0.016	0.063	0.129
